Article PMC4336329 (PLoS ONE, 2015)
Hit rate of the full screen: of about 310,000 compounds, about 2,200 (0.71%) showed an effect of 50% or more. Effects have a minus sign here. Only a selection was taken, and strong results are over-represented in it overall.

Target: human ether-à-go-go-related gene (hERG) potassium channel (human, UniProt Q12809)
Experiment: primary screen, population patch clamp on CHO cells stably expressing hERG; higher = less effect of the substance

Sequence of human ether-à-go-go-related gene (hERG) potassium channel (Q12809 whole entry, looked up): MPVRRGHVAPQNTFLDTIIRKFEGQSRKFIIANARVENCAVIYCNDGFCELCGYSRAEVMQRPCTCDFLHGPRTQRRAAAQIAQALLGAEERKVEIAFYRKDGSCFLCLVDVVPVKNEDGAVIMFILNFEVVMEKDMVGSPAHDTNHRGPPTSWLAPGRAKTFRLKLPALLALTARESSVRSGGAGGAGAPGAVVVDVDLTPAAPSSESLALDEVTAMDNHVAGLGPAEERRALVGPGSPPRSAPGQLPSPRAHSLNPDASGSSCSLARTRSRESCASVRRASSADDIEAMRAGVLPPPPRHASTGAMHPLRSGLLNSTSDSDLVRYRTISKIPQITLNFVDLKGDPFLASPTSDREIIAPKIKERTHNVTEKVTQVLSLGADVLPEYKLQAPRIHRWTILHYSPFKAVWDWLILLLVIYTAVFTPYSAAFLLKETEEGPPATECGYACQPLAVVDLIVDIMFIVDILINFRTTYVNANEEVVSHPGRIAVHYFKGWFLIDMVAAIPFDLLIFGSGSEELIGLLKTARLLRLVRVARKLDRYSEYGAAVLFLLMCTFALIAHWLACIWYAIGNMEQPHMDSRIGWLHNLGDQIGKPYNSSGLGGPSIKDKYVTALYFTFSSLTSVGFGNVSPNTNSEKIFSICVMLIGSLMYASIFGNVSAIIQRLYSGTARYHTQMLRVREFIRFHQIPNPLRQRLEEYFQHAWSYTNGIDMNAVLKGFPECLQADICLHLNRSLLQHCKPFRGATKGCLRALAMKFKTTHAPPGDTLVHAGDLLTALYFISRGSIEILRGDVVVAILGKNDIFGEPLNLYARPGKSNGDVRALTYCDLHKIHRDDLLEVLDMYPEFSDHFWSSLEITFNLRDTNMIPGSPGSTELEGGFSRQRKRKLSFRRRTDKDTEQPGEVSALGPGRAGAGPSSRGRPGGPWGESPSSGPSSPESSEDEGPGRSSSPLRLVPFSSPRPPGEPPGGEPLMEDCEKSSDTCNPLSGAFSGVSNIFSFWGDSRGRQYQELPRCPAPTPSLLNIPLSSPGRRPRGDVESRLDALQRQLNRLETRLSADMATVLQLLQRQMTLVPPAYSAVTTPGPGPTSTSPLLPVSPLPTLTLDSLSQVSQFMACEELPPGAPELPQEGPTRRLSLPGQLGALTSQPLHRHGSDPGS

Row | SMILES | hERG current change (%, negative = inhibition) at 1uM [%]
1 | COc1ccc(CSC2=NCCN2)cc1Br | 10.8
2 | CN(C)/N=C/C=C1\CCC/C(=C/c2cccs2)C1=O | 7.9
3 | Cl.O=C(CN1CCN(c2ccc(F)cc2)CC1)N1CCC(Cc2ccccc2)CC1 | -5.57
4 | CCC(=O)Nc1ccc(C(=O)n2nc(C)cc2C)cc1 | 1.88
5 | C=CCn1c(SCC(=O)Nc2ccc(N3CCOCC3)cc2)nnc1-c1ccco1 | 8.51
6 | Cc1ccc(CSc2ccc3nnc(-c4cccnc4)n3n2)cc1 | -70.6
7 | CC[n+]1c(/C=C/c2ccc(OC)c(OC)c2)ccc2ccccc21.[I-] | 13.8
8 | Nc1nc(NCc2ccco2)nc(Nc2cccc(F)c2)c1[N+](=O)[O-] | 18.1
9 | COc1ccc(N2CCN(C(=O)CC34CC5CC(CC(C5)C3)C4)CC2)c([N+](=O)[O-])c1 | 10.3
10 | Cn1c(=O)cc(SCC(=O)N2CCCC2)c2ccccc21 | 9.79
11 | CCC1(CC)NC(=O)N(CC(=O)OCC(=O)Nc2ccc(F)c(F)c2F)C1=O | 4.85
12 | COc1ccc(N2C(=O)C(OC(C)=O)C2c2ccc(C)cc2)cc1 (stereo not shown) | 7.38
13 | COc1cc(Cl)cc(/C=C/c2ccc3ccccc3n2)c1OC(C)=O | 16.6
14 | COc1ccc(OCC(=O)Nc2ccc(N3CCN(C(=O)c4ccccc4)CC3)c(Cl)c2)cc1 | 9.86
15 | COc1ccccc1N1C(=O)[C@@H]2[C@H](C1=O)[C@H](C(=O)c1ccc(OC(C)=O)cc1)N1N=CC=C[C@@H]21 | 15.9
16 | O=C1N(Cc2cccc(Cl)c2)C[C@@H]2C[C@@H](c3cccn3-c3nccs3)N3CCC[C@@]123 | -19.2
17 | Cc1cccn2c(=O)c3cc(C#N)c(=NC(=O)c4cccnc4)n(CC4CCCO4)c3nc12 (stereo not shown) | -10.2
18 | Cc1cccn2c(=O)c3cc(C(=O)NC(C)c4ccccc4)c(=N)n(CCCn4ccnc4)c3nc12 (stereo not shown) | -10.8
19 | COCCNC(=S)N1CCN(c2ccc(Cl)cc2)CC1 | 1.27
20 | Cc1cccc(C(=O)NCCC(=O)NCc2ccccc2F)c1 | 5.88
21 | CN(C)S(=O)(=O)c1ccc2nnn(O)c2c1 | 7.89
22 | O=C(CN1CCN(C(=O)c2cccc(-n3cnnn3)c2)CC1)Nc1ccccc1Cl | -92.9

Row | SMILES | hERG current change (%, negative = inhibition) at 1uM [%]
23 | COCCn1nnnc1C(c1ccc(OC)cc1OC)N1CCN(c2ccccc2)CC1 (stereo not shown) | -54.1
24 | COc1ccc2oc(=N)c(-c3nnc4n3CCCCC4)cc2c1 | 1.02
25 | O=C(CN1CCN(C(=O)c2c(F)cccc2F)CC1)Nc1ccccc1C(F)(F)F | 3.09
26 | CC1CCCCC12NC(=O)N(CC(=O)Nc1ccc(N3CCOCC3)cc1)C2=O (stereo not shown) | 4.35
27 | O=c1c2[nH]c3ccc(F)cc3c2ncn1CC1CCCO1 (stereo not shown) | 4.81
28 | COc1ccc(/C=N/Nc2nc(N3CCCC3)nc(N3CCCC3)n2)cc1O | 7.51
29 | O=C(NCCCN1CCN(CCCNC(=O)c2cccc(Cl)c2)CC1)c1cccc(Cl)c1 | -74.5
30 | Cc1cccc(CN2CCN(CC(=O)NCCCN3CCN(c4ccc(F)cc4)CC3)C2=O)c1 | -54.5
31 | CC(C)C[C@@H](COc1ccccc1)N1CCN(CCc2ccccc2)CCC1=O | -61.7
32 | CCOc1ccc(-c2cc(C(=O)O)c3ccccc3n2)cc1 | 7.66
33 | C/C(=N/NC(=O)c1ccc(O)cc1)c1cccc([N+](=O)[O-])c1 | 9.78
34 | CCOC(=O)C1(CCOc2ccccc2)CCN(Cc2cccc(OC)c2)CC1 | -24.4
35 | CCOC(=O)C(C)Sc1nc2c(c(=O)[nH]c(=O)n2C)n1CCc1ccccc1 (stereo not shown) | -5.6
36 | COc1cc2c(cc1OC)CN(c1nc(CN3CCCC3)nc3sc(C)c(C)c13)CC2 | -22.9
37 | Cc1cc(C=C(C#N)C#N)ccc1N1CCCC1 | -68.6
38 | O=C(c1ccc(OC2CCN(C/C=C/c3ccc(F)cc3)CC2)cc1)N1CCCCC1 | -19.2
39 | Br.COc1ccc(C(=O)Cn2c(=N)n(C)c3ccccc32)cc1 | -9.98
40 | COc1ccc(N2CCN(CC(O)COc3ccc(C)cc3C)CC2)cc1.Cl (stereo not shown) | -54.6
41 | C=CCN(CC=C)CCOc1ccc(C)cc1[N+](=O)[O-].O=C(O)C(=O)O | -62.5
42 | CN(C)CCN(Cc1ccc(Cl)cc1)c1ccccn1.Cl | -57.1
43 | CCN(CC)C(=O)CN(c1cccc(OC)c1)S(=O)(=O)c1ccc(C)cc1 | 13.2
